Source: PubChem (National Center for Advancing Translational Sciences (NCATS))
Most compounds without a hit are left out; they make up all but 2.4% or so of the library.
D2 ag-1 – D2 dopamine receptor (human) agonism. P14416. HEK293 T-REx D2 cells, calcium flux agonist mode. activation, % at 2 µM. 0.53% of 340,000 active;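 active = activation over 3 SD above normal in the single-dose calcium agonist read, cut at about 30% in these data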
Target sequence (P14416 whole entry, looked up): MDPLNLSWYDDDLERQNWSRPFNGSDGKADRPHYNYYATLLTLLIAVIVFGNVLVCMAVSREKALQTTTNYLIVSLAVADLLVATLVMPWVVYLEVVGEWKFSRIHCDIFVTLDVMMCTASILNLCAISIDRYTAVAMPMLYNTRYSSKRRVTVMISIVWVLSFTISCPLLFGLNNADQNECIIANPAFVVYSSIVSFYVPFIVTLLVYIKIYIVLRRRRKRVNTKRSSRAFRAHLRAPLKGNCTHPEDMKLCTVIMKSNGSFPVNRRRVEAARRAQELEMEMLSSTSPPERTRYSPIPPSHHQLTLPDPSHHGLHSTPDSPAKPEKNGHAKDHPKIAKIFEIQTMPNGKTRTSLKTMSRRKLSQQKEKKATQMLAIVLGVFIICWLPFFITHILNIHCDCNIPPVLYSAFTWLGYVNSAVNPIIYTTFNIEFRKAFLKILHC
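Calcium-flux readout, 1 cycle/sec over 180 s following compound pin transfer, in inducible HEK293 Trex D2 cells (force-coupled); dopamine controls included. Positive calcium responses during this window marked compounds as potential agonists.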
D2 PAM-1 – positively modulates the human D2 dopamine receptor allosterically; P14416; HEK293 T-REx D2, calcium flux, EC20 dopamine potentiation; potentiation, % at 10 µM; 0.34% of 340,000 active;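 active = potentiation over 3 SD above the plate norm, cut at about 30% in these data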
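Using a no-wash calcium dye in inducible, force-coupled HEK293 Trex cells expressing D2, we tracked fluorescence each second for 180 s after compound, then for 180 s after EC20 dopamine to detect augmented signalling.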
D2 antagonist – antagonizes the human D2 dopamine receptor; P14416; HEK293 TREx D2 cells, calcium flux, dopamine EC80; inhibition, % at 10 µM; 2% of 340,000 active; AID 485344; in the data active = inhibition above about 30%; inactive = below that, where a call was filed
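HEK293 T-REx D2 cells, tet-induced, calcium dye no-wash. Cpd pintool add, 180 s kinetic, then EC80 DA, 180 s kinetic. Ca flux read.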
D2 ag-2 – agonists of human D2 dopamine receptor (beta-arrestin); 0.084% of 360,000 active; activation, % (concentration not given with the values); DiscoveRx PathHunter D2 beta-arrestin, luminescence, 90 min; 100% = 57 uM dopamine signal; in the data active = activation above about 40%; inconclusive = between about 15% and that limit
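DiscoveRx PathHunter D2 beta-arrestin cells (2,100/well) attached overnight, then compound-stimulated 90 min at 37 C in HBSS/10 mM HEPES/0.1% Tween-20 buffer; beta-galactosidase complementation read by luminescence after 1 h at ambient temperature. Dopamine 57 uM final (EC100) as control.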
D2 PAM-2 – potentiates the human D2 dopamine receptor allosterically. 0.23% of 360,000 active. P14416. potentiation, % (test concentration not listed). DiscoveRx D2 beta-arrestin cells, luminescence, 90 min; 100% = 57 uM dopamine signal; in the data active = potentiation above about 50%; inconclusive = mostly about 30% to 49%
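PathHunter D2 cells, attached overnight at 37 deg C, received compound in DMSO plus dopamine at EC20 (50 nM final) for 90 min at 37 deg C. Beta-arrestin recruitment was read as luminescence after 1 h with detection reagent at ambient temperature.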
D3 arrestin ag – confirmation of human D3 dopamine receptor agonists, beta-arrestin; shares compounds with D2 ag-1; DiscoveRx D3 beta-arrestin cells, luminescence, 90 min; Potency, µM (doses to about 76.9 µM), hits mostly activators; 4% of 2,300 active; note: nearly all actives have a fitted effect of over 70% in size
D2 ag-3 – activates human D2 dopamine receptor in D3 counterscreen | shares compounds with D2 ag-1 | DiscoveRx PathHunter D2 beta-arrestin, luminescence, 90 min; response scale: percent relative to full dopamine signal | Potency, µM (top dose mostly 76.9 µM), hits mostly activators | 5.9% of 2,300 active; note: nearly all actives have a fitted effect of over 70% in size
Large screens that a line does not name were inactive (follow-up assays come after a bar, where shown); ! = not confirmed by another sample. Unless noted, calls come from the whole dose curve; as a rule, active = well fitted activation curve with a large enough effect; inconclusive = small, poorly fitted or top-dose-only effect; inactive = flat fitted curve, though single readings scatter.

Nc1ccn(CC(=O)NCc2ccc3[nH]ccc3c2)c(=O)n1	none | D3 arrestin ag inactive | D2 ag-3 inconclusive
O=C(Nc1ccc(C(=O)NCCCN2CCN(c3ccccc3)CC2)cc1)C1=CSCCO1	D2 ag-1 82, D2 antagonist 81, D2 ag-2 44 | D3 arrestin ag inactive | D2 ag-3 inconclusive
COc1ccc2cc(C#N)c(SCC(=O)N3CC(=O)Nc4ccccc43)nc2c1	none (no result: D2 ag-1, D2 antagonist)
CCOC(=O)N1CCc2c(sc(N)c2C#N)C1	D2 ag-1 74, D2 antagonist 58, D2 ag-2 inconclusive, D2 PAM-2 54 | D3 arrestin ag inconclusive | D2 ag-3 inconclusive
COc1ccccc1CNS(=O)(=O)c1ccc2c(c1)NC(=O)C(C)C(=O)N2 (stereo not given)	none (no result: D2 ag-1, D2 antagonist, D2 ag-2, D2 PAM-2)
O=C(NCc1cccnc1)C(=O)NCC(c1ccco1)N1CCN(c2ccccc2)CC1 (stereo not given)	D2 ag-1 31.9, D2 ag-2 inconclusive | D3 arrestin ag inconclusive | D2 ag-3 inconclusive
CCC(c1nnnn1Cc1ccc2c(c1)OCO2)N1CCN(c2ccccc2)CC1 (stereo not given)	D2 ag-1 80.0, D2 antagonist 78.7, D2 ag-2 inconclusive | D3 arrestin ag inactive | D2 ag-3 inconclusive
COc1ccc(-n2c(C)cc(C(=O)Cn3nc(C(=O)O)c4ccccc4c3=O)c2C)cc1	none
O=C(CN1CCN(C(=O)c2ccco2)CC1)Nc1ccc(Cl)c(S(=O)(=O)N2CCOCC2)c1	D2 ag-1 45 | D3 arrestin ag inconclusive | D2 ag-3 inactive
CCOC(=O)C1CCCN(CC(=O)Nc2c(C(=O)OC)[nH]c3ccccc23)C1 (stereo not given)	none (no result: D2 ag-1, D2 PAM-1, D2 antagonist)
CC1(C)CCc2cc(CN3CCN(c4ccccn4)CC3)ccc2O1	D2 ag-1 77, D2 antagonist 85 | D3 arrestin ag inactive | D2 ag-3 inconclusive
COc1ccc(C2=NOC3(CC(=O)N(c4ccc5ccccc5c4)C3=O)C2)c(OC)c1 (stereo not given)	none | D3 arrestin ag inactive | D2 ag-3 inactive
COc1ccc(C(OCC(O)CNCCc2ccccc2)c2ccc(OC)cc2)cc1 (stereo not given)	D2 ag-1 51.4 | D3 arrestin ag inactive | D2 ag-3 inactive
COc1ccc(NC(=O)CCS(=O)(=O)c2nc(-c3ccc4c(c3)OCO4)cc(C(F)(F)F)n2)cc1	none (no result: D2 antagonist, D2 ag-2, D2 PAM-2)
Cc1cccc(C)c1OCc1cc(=O)n2c(-c3ccccc3)csc2n1	none (no result: D2 PAM-1, D2 antagonist, D2 ag-2, D2 PAM-2)
CCOC(=O)Cn1c(=O)oc2cc(S(=O)(=O)Nc3cc(OC)cc(OC)c3)ccc21	none (no result: D2 antagonist, D2 ag-2, D2 PAM-2)
CC(C)(C)OC(=O)N1CCC(c2c(C(=O)NCc3ccccc3)cnn2-c2cccc(F)c2)CC1	none (no result: D2 ag-1, D2 antagonist, D2 ag-2, D2 PAM-2)
CN(C)c1ccc(S(=O)(=O)N2CCCCC2)cc1NC(=O)C1CSC2(C)CCC(=O)N12 (stereo not given)	none | D3 arrestin ag inactive | D2 ag-3 inactive
O=C(c1ccc2c3c(cccc13)CC2)C1CCCN(C(=O)c2ccc[n+]([O-])c2)C1 (stereo not given)	none | D3 arrestin ag inactive | D2 ag-3 inactive
COc1ccccc1Oc1ccc(S(=O)(=O)N2CCOCC2)cc1S(=O)(=O)N1CCOCC1	D2 ag-1 44 | D3 arrestin ag inactive | D2 ag-3 inactive
CN(C)c1ncc(CN2CCC(CO)(CCCc3ccccc3)CC2)s1	D2 ag-1 68.3, D2 antagonist 62.2 | D3 arrestin ag inactive | D2 ag-3 inconclusive
CC1=C(c2ccc(C)c(C)c2)S(=O)(=O)N=C1N1CCC(C(=O)NCCc2ccc(Cl)cc2)CC1	none (no result: D2 antagonist, D2 ag-2, D2 PAM-2)
COc1cc(OC)c2c(C)cc(=O)oc2c1C(CCN1CCOCC1)c1ccc2c(c1)OCO2 (stereo not given)	none
c1ccc(CN2CCN(c3ncnc4nc[nH]c34)CC2)cc1	D2 ag-1 81, D2 antagonist 68 | D3 arrestin ag inactive | D2 ag-3 inconclusive
Cc1ccc(-c2onc(C)c2C)cc1S(=O)(=O)Nc1cccc(Cl)c1C	none (no result: D2 ag-1, D2 antagonist, D2 ag-2, D2 PAM-2)
O=C(C1CCCN1S(=O)(=O)c1cccc2cccnc12)N1CCN(c2ccccc2)CC1 (stereo not given)	none | D3 arrestin ag inactive | D2 ag-3 inactive
O=C1CCC(C(=O)N2CCN(c3ccccc3)CC2)CN1CC1CCCCC1 (stereo not given)	D2 ag-1 62 | D3 arrestin ag inactive | D2 ag-3 inconclusive
COc1ccccc1CCNC(=O)Cn1ccc2cc(S(=O)(=O)N3CCCCC3)ccc21	none (no result: D2 antagonist, D2 ag-2, D2 PAM-2)
CCCOc1ccc(C(=O)NCC(c2cccs2)N(C)C)cc1OC (stereo not given)	none
CC1CCN(S(=O)(=O)c2ccc(NC(=O)CN3CCN(c4ccccc4)CC3)cc2)CC1	D2 ag-1 45, D2 antagonist 59, D2 ag-2 inconclusive | D3 arrestin ag 2.2µM | D2 ag-3 inconclusive
CC(C)COc1ccc(C(=O)Nc2nnc(S(=O)(=O)N(C)Cc3ccco3)s2)cc1	none (no result: D2 antagonist, D2 ag-2, D2 PAM-2)
COc1ccc(CN([C@H](C)CO)S(=O)(=O)N(Cc2ccccc2)[C@H](CO)C(C)C)cc1	none | D3 arrestin ag inactive | D2 ag-3 inactive
CN(Cc1ccccc1)CC(O)COc1ccc(CNCCOc2cccnc2)cc1 (stereo not given)	D2 ag-1 56, D2 antagonist 83, D2 ag-2 inconclusive | D3 arrestin ag 1.4µM | D2 ag-3 inactive
COc1ccc(CCNC(c2ccc(F)cc2)c2nnc(-c3ccccc3Cl)o2)cc1OC (stereo not given)	none (no result: D2 ag-1, D2 antagonist, D2 ag-2, D2 PAM-2)
O=C(CN1CCN(c2ccccc2)CC1)Nc1ccc(Oc2ccccc2)cc1	D2 ag-1 55, D2 antagonist 58 | D3 arrestin ag inconclusive | D2 ag-3 inconclusive
CSCCC(NC(=O)c1ccc(Cl)cc1)C(=O)OCC(=O)N1CCCC1=O (stereo not given)	none
CC1(C)CC(=O)c2cc(-c3nc(-c4ccc(Cl)cc4)cs3)c(=O)n(-c3cccc(F)c3)c2C1	none (no result: D2 antagonist, D2 ag-2, D2 PAM-2)
CCOC(=O)c1noc2ncn(CC(=O)Nc3cccc(C(F)(F)F)c3)c(=O)c12	none (no result: D2 antagonist, D2 ag-2, D2 PAM-2)
COc1ccc(CN2CCN(c3ncccn3)CC2)c(OC)c1	D2 ag-1 56.1, D2 antagonist 69.1, D2 ag-2 45.0 | D3 arrestin ag inconclusive | D2 ag-3 inconclusive
OC(CN1CCCCC1)Cn1c2ccccc2c2cc(Br)ccc21 (stereo not given)	D2 ag-1 39, D2 antagonist 80 | D3 arrestin ag inactive | D2 ag-3 inactive
Cc1ncc(C[n+]2csc(CCO)c2C)c(N)n1	D2 ag-1 55.4!, D2 antagonist 67.8! | D3 arrestin ag inactive | D2 ag-3 inactive
Cc1ccc2[nH]cc(C(=O)CN3CCN(c4ccccn4)CC3)c2c1	D2 antagonist 34 | D3 arrestin ag inactive | D2 ag-3 inactive
CCOCCCNC(=O)NC(CCC(C)C)c1c(-n2cccc2)sc2c1CCN(C)C2 (stereo not given)	none (no result: D2 antagonist, D2 ag-2, D2 PAM-2)
CCc1nnc(NC(=O)c2ccc(-c3ccc(C(C)=O)cc3)o2)s1	none | D3 arrestin ag inactive | D2 ag-3 inactive
CCOc1ccc(/C=C/c2nc(C#N)c(N3CCCCC3)o2)cc1	none (no result: D2 antagonist, D2 ag-2, D2 PAM-2)
Cc1c(C(=O)NCCC2=CCCCC2)oc2ccc(S(=O)(=O)N3CCOCC3)cc12	none
O=C1CC(c2nc3ccccc3n2CCCOc2ccccc2)CN1c1ccc(F)cc1 (stereo not given)	none (no result: D2 antagonist, D2 ag-2, D2 PAM-2)
